# HCMV inh = qHTS Assay for inhibitors of the human cytomegalovirus (HCMV) | HFF cells, HCMV-luciferase reporter, 72 h; stronger effect = lower value | activity change, negative = inhibition, % at 57.5 µM | 410,000 compounds, 4.5% hits; in the data active means activity change below about -60%; inconclusive means no clear call, values can overlap the other calls; inactive means above about -39%
#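 Compounds were evaluated in HFFs infected with an HCMV luciferase reporter virus (MOI 1 PFU/cell). Luciferase in lysates collected 72 h post infection served as the replication measure.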
# Lassa entry inh = qHTS for Inhibitors of binding or entry into cells for Lassa Virus | Potency, µM (titrated, usually from 37.9 µM), for the others: top-dose activity change, negative = inhibition, hits mostly inhibitors | Lassa virus pseudotype entry inhibition, cell reporter | 300,000 compounds, 1.2% hits; calls by dose curve; tested in HEK293 cells; further: potency means the concentration at half of the fitted maximal effect; nearly all actives have a fitted effect of over 50% in size
# HCV inh = qHTS Assay for Inhibitors of Hepatitis C Virus (HCV); Huh7.5.1 HCVcc-Cre infection, luciferase reporter, 44 h; Potency, µM (top dose mostly 41.8 µM), for the others: top-dose activity change, negative = inhibition, hits mostly inhibitors; 340,000 compounds, 3.4% hits; active means well fitted inhibition curve with a large enough effect; inconclusive means small, poorly fitted or top-dose-only effect, or another doubt; inactive means no such curve, though single readings can be large or run the other way; further: potency means the concentration at half of the fitted maximal effect
#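 Cells seeded at 1,000/well and cultured 4 h, then compounds added followed by HCVcc-Cre virus (~0.5 moi). After 44 h further culture, luciferase substrate was added, plates held 15 min at room temperature, and luminescence read for 15 sec.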
# FMDV inh = High Throughput Screening for Foot and Mouth Disease Virus Antivirals. FMDV antiviral cell-based qHTS. Potency, µM (top dose mostly 57.9 µM), inactives show at the top dose activity change, negative = inhibition, actives largely listed as inhibitors. 410,000 compounds, 1.2% hits; calls by dose curve; tested in HEK293T cells; further: read-out not given here; potency means the concentration at half of the fitted maximal effect; nearly all actives have a fitted effect of over 45% in size
# Marburg entry inh = qHTS for inhibitors of binding or entry into cells for Marburg Virus; 300,000 compounds, 1.8% hits; Marburg virus pseudotyped entry inhibition, cell reporter; Potency, µM (titrated, usually from 37.8 µM), for inactives: at the highest dose activity change, negative = inhibition, actives largely listed as inhibitors; AID 540276, 2011; calls by dose curve; tested in HEK293 cells; further: potency means the concentration at half of the fitted maximal effect
# Active calls of the source: *; ? = inconclusive; . = no result given; ! = not active in a repeat; [ ] = another dose, or the depositor's remark. Rows were chosen to be rich in hits. Some 7.9% of all compounds tested hit in one or more screens of this group. On the % scale 0 is the no-effect control and ±100 the full control effect.
SMILES,HCMV inh,Lassa entry inh,HCV inh,FMDV inh,Marburg entry inh
Cc1ncoc1C(=O)N1CCOc2ccc(CN3CCN(c4ccccn4)CC3)cc2C1,.,.,.,-17%,.
CC(=O)N1CCN(C(=O)c2ccc3c(c2)S(=O)(=O)c2ccccc2C3=O)CC1,.,-2%[46.1 µM],13%,-3%,1%[46.1 µM]
CN1CCCC1CCOC(C)(c1ccccc1)c1ccc(Cl)cc1 (stereo not given),-33,21µM*,-16%,-26%,9.2µM*
COc1ccccc1NC(=O)c1ccc(NC(=O)CSc2nncn2C)cc1,0,5%,?,-23%,30%
Cc1cc2c(cc1C)N(C(=O)CSc1nncn1C)C(C)(C)c1ssc(=S)c1-2,-9,-18%,?,.,?
c1ccc2c(c1)-c1cccc3cncc-2c13,-34,26%,?,-10%,-7%
CCC(c1nnnn1Cc1ccccc1)N(Cc1ccco1)Cc1cc2cc(OC)ccc2[nH]c1=O (stereo not given),-2,?,-72%,?,-21%
Cc1cc(C)n(-c2ccc(C(=O)Nc3cccc([N+](=O)[O-])c3)cc2)n1,?,4%,11µM*,-29%,?
COc1ccccc1-n1nnnc1SC(C)C(=O)NC1CCCC1 (stereo not given),-21,-12%,3%,-4%,21%
Cc1cccnc1NC(=O)c1ccc(Cl)c(S(=O)(=O)N2CCCCC2)c1,-40,-4%,3%,27%,-17%
C=CCn1c(COc2ccccc2)nnc1SCC(=O)Nc1ccc2c(c1)OCCO2,9,-2%,7%,0%,-2%[46.1 µM]
CC(C)c1cc(CNC(=O)c2cc(COc3cncc(Cl)c3)on2)on1,-32,.,-5%,1%,.
O=C(N/N=C/c1ccccc1C(=O)O)c1cc(-c2ccc3c4c(cccc24)CC3)n[nH]1,-61*,5%,-2%,-7%,?
Cc1ccc(CNC(=O)c2ccc(CSCc3ccccc3C)o2)cc1,7,?,.,-5%,.
O=C1c2c(O)ccc(O)c2C(=O)c2c(NCCNCCO)ccc(NCCNCCO)c21,-98*,0.5µM*,1.1µM*,?,0.056µM*
Cc1cccc(NC(=O)CSc2nnc3ccc(-c4ccccn4)nn23)c1,-35,3%,3%,-4%,19%[46.1 µM]
CCn1c(C(=O)NCc2ccccc2C)cc2oc3ccccc3c21,-82*,.,.,-6%,?
O=C(COc1ccccc1Cl)N(Cc1cccs1)C1CCS(=O)(=O)C1 (stereo not given),-31,0.5µM*,3%,-9%,13%[46.1 µM]
O=C1C(CSCc2ccccc2)NC(=S)N1c1ccccc1 (stereo not given),34,.,-18%,28µM*,.
O=C(NCC(c1ccco1)N1CCCCC1)c1ccc(COc2ccccc2)cc1 (stereo not given),-12,?,13µM*,?,?
N#Cc1ccccc1Cn1c(=O)n(Cc2ccc(C(=O)NCc3ccco3)cc2)c(=O)c2sccc21,-17,-6%,?,12%,11%
COC(=O)NCC(c1cccnc1)N1CCN(c2ccccc2F)CC1 (stereo not given),16,.,8%,-19%,.
O=C(O)c1ccccc1C(=O)N1CCN(c2cccc(Cl)c2)CC1,-8,15%,7%,4%,-1%
Cc1ccc(NCc2cccn2-c2nnc(N3CCC(C(=O)NCc4ccc(OC(C)C)cc4)CC3)s2)cc1,-80*,.,.,?,?
COCCn1c(SCC(=O)Nc2ccc(F)cc2)nc2c(oc3ccccc32)c1=O,-21,-22%[46.1 µM],-20%,-4%,27%[46.1 µM]
SMILES,HCMV inh,Lassa entry inh,HCV inh,FMDV inh,Marburg entry inh
O=C(Nc1ccc(F)c(Cl)c1)C1Cc2c(-c3ccc4c(c3)OCO4)ccnc2O1 (stereo not given),?,.,.,-30%,.
CCOc1ccc(C(=O)O/N=C(\N)c2ccccn2)cc1,-91*,.,-4%,10µM*,.
COc1ccc(NC(=O)C2Cc3c(-c4cccc(F)c4)ccnc3O2)cc1 (stereo not given),-81*,.,.,-15%,.
CCOC(=O)c1cc(C)n(-c2ccccc2)c1C,-77*,-2%,-11%,44%,28%[46.1 µM]
C=CCOc1nc(-c2ccncc2)nc2ccccc12,21,-4%,5µM*,-19%,?
CCN(CC)CCNC(=O)c1ccc(NC(=O)c2cn(-c3ccccc3)nc2-c2cccs2)cc1,-98*,.,11µM*,-22%,.
O=C(NC1CCCC1)c1ccc2c(c1)N(Cc1ccc(C(F)(F)F)cc1)C(=O)c1ccccc1S2,-10,-14%[46.1 µM],.,?,-24%[46.1 µM]
Cc1c(-c2nsc(NC(=O)c3cccs3)n2)nnn1-c1ccc(Br)cc1,-92*,?,.,35%,.
Cc1ccc(Nc2nc3ccccc3n3cnnc23)cc1C,21,-20%[46.1 µM],5%,-22%,2%[46.1 µM]
O=c1c2ccccc2[se]n1-c1ccccc1,-67*,15µM*,-4%[8.37 µM],11%,18µM*
Cc1cccn2c(=O)c3cc(C(=O)NCCc4ccccc4)c(=N)n(CC4CCCO4)c3nc12 (stereo not given),14,3%[46.1 µM],-3%,-17%,-4%[46.1 µM]
Cc1ccc(S(=O)(=O)N[C@@H](Cc2ccccc2)C(=O)CCl)cc1,21,4.6µM*,-15%,32µM*,10µM*
CCCCNc1nc(NC)nc(Cl)c1SC,-35,.,-1%,-3%,.
Cn1c(SCC(=O)Nc2ccc(F)cc2)nc2c(c1=O)SCC2,-1,?,?,0%,?
CC1CC(C)(C)Nc2ccc(N=O)cc21 (stereo not given),-60*,.,?,?,.
CCOC(=O)C1=C(N)Oc2cc(O)ccc2C1c1cccc([N+](=O)[O-])c1 (stereo not given),-69*,?,?,20µM*,?
COc1ccccc1[C@]1(C)ON(c2ccccc2C(F)(F)F)C1=O,-1,.,?,?,.
C#CCSc1nc(-c2cccs2)ccc1C#N,-21,-20%,4.5µM*,?,-18%
Cc1cccc2c1-c1sc(C(=O)NCCCN3CCN(c4ccccc4F)CC3)cc1CO2,-108*,.,.,?,11µM*
Cc1ccc(S(=O)(=O)NCC(=O)N(CC(=O)NCc2ccco2)Cc2ccccc2)cc1,-9,-9%,-2%,23%,-2%
Cc1c(CCC(=O)O)c(=O)n2c([nH]c3ccccc32)c1C#N,-17,-4%,15%,-8%,-7%
Cc1ccc(Nc2c3c(nc4nncn24)CCC3)cc1C,-88*,-10%[46.1 µM],.,-27%,5%[46.1 µM]
Cc1cccc(N2CCN(C(=O)C3CCN(S(=O)(=O)N4CCOCC4)CC3)CC2)c1C,-15,?,10µM*,?,0%
NC(=O)CSc1nc(-c2ccccc2)nc2ccccc12,-9,.,?,0%,.
CCc1nn(CC(=O)NCc2cccnc2)c(=O)c2cc3occc3n12,-24,19%[46.1 µM],?,-5%,5%[46.1 µM]
SMILES,HCMV inh,Lassa entry inh,HCV inh,FMDV inh,Marburg entry inh
COc1ccc(Cl)cc1-c1cc(C(=O)Nc2ccc(C)c(NS(C)(=O)=O)c2)[nH]n1,?,.,.,32µM*,.
Cc1ccc(C(=O)Nc2ccc(-c3nc4ccccc4s3)c(O)c2)c(C)c1,-63*,19%[46.1 µM],.,13%,.
CCCn1c(SCC(=O)Nc2ccc(C(=O)Nc3ccccc3OC)cc2)n[nH]c1=O,-15,-8%,?,32µM*,7%[46.1 µM]
O=C(NCC1(N2CCOCC2)CCCCC1)c1cnn(-c2nccc(-c3cccs3)n2)c1C1CC1,.,.,.,-16%,.
COc1cccc2c1C(=O)c1c(O)c3c(c(O)c1C2=O)C[C@@](O)(C(C)=O)C[C@@H]3O[C@H]1C[C@H](N)[C@H](O)[C@H](C)O1,-100*,?,6.3µM*!,-15%,0.23µM*
Cc1ccc(C)c(NC(=O)CSc2nnc(CSc3nc(C)cc(C)n3)n2Cc2ccco2)c1,26,-2%,-29%,1%,-4%
